Measured values from PubChem BioAssay AID493151 (Sanford-Burnham Center for Chemical Genomics, 2011).
About 860 (61%) of roughly 1,400 compounds were called active.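 How the source made its calls: active means inhibition reaching a set limit, 80% of the first screen's cutoff, at 20 µM in any replicate; inactive means the rest.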 So high a share suggests a set chosen from earlier hits. The list is a sample of the results.

target: DNA dC->dU-editing enzyme APOBEC-3A (Homo sapiens) (UniProt P31941); experiment: A3A ssDNA deamination blockers, replicate testing – biochemical, single concentration, fluorescence readout, selectivity assay for APOBEC3G inhibitor project, confirmation (AID 493151); conditions: recombinant A3A, ssDNA deaminase UDG fluorescence assay; at 20 µM; hits give high values;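 further: plate controls were DMSO wells with A3A for no effect and wells lacking A3A enzyme for full effect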
Sequence (P31941 whole entry, looked up): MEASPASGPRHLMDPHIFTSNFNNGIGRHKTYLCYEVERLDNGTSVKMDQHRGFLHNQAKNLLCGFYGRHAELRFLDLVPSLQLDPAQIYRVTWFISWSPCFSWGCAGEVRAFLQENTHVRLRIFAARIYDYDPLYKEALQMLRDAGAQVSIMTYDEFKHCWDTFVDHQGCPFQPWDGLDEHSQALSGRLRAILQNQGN

inhibition, active:
O=C(c1ccc(CS(=O)(=O)c2ccccc2)o1)N1CCN(c2ccccc2)CC1 31.7%, O=C(CSc1nc2ccccc2c(=O)[nH]1)Nc1nc(-c2ccc(Br)cc2)cs1 42.3%, C[n+]1ccc(C(=O)NCc2ccccc2)cc1 63%, COc1cc(/C=N\Nc2ccc([N+](=O)[O-])cn2)ccc1OCC(=O)O 37.7%, CSc1nnc(-c2ccncc2)n1CCCN1CCCC1=O 72.4%, C[N+]1(CC(O)COc2ccccc2)CCN(C(=O)c2ccc([N+](=O)[O-])cc2)CC1 (centres undefined) 74.8%, CCCc1nc(-c2cc3cc(C)ccc3[nH]c2=O)no1 67.6%, COc1ccccc1-c1noc(CSc2nc(C)cc(=O)[nH]2)n1 36.8%, CCCCNC(=O)CSc1nc2ccc(NC(=O)CSc3nnc(N)s3)cc2s1 49.7%, CC1(C)CC(N2CCN(C(c3ccccc3)c3ccccc3)CC2)=CC(=[N+]2CCCCC2)C1 58.7%, CCN1C(=NCc2ccc(OC)cc2)N[C@@H](CCc2ccccc2)[C@H](C(=O)NCc2ccc(OC)cc2)[C@H]1C 32.8%, CCn1c(SCC(=O)Nc2cccc(F)c2)nnc1-c1cc2cc(Br)ccc2o1 68.4%, Cc1ccc(CCCOC(=O)C[N+]2(C)CCCCC2)cc1 81.4%, CC1(C)Oc2ccc3ccc(=O)oc3c2/C(=C/NCCO)C1=O 71.5%, COC(=O)C[n+]1cccc2ccccc21 67.4%, C[N+](C)(C)CCNC(=O)c1cc[n+](Cc2ccccc2)c(/C=N/O)c1 52.7%, C[N+](C)(CCCCCC[N+](C)(C)CCCN1C(=O)c2cccc3cccc(c23)C1=O)CCCN1C(=O)c2cccc3cccc(c23)C1=O 35.2%, C=CC1=C(C(=O)O)N2C(=O)[C@@H](NC(=O)/C(=N/OCC(=O)O)c3csc(N)n3)[C@H]2SC1 76.3%, CC[n+]1c(C)n(-c2ccccc2)c2ccc(NC(C)=O)cc21 73.8%, COc1ccc(Br)cc1CN(C)C(=O)C1CC(=O)N(C2CCCC2)C1 (centres undefined) 27.6%, CC[n+]1cc(C)ccc1/C=C/c1ccc(N(C)C)cc1 58.4%, CCN1C(=NCC(C)C)N[C@@H](CCc2ccccc2)[C@H](C(=O)NCC(C)C)[C@H]1C 37.8%, N#Cc1ccccc1CN1C(=O)S/C(=C/c2cccn2-c2cccc(C(=O)O)c2)C1=O 53.8%, CCOC(=O)c1ccc(NC(=O)CSc2ncccn2)cc1 59%, CCN1C(=NCCc2cccnc2)N[C@@H](c2ccccc2)[C@H](C(=O)OC)[C@H]1C 61.1%, O=C(COC(=O)c1cnc(Cl)c(Cl)c1)NCc1ccco1 19.3%, COCCCn1c(Cc2csc(Nc3cccc(Cl)c3)n2)nnc1SCC(=O)OC1CCCCC1 72.2%, CCNC(=O)COC(=O)CCNC(=O)c1cccc(C)c1 25.7%, COc1ccccc1CCNC(=O)C1CCN(C(=O)/C=C/c2ccccc2)CC1 36.9%, Cc1ccc(C(=O)N/N=C\c2cc(Br)c(Br)o2)cn1 15.2%, Cc1cc2c(cc1C)[n+](C)cn2CC(O)COCC1CC=CCC1 (centres undefined) 73.1%, COc1ccc(C)cc1NC(=O)CCCN1C(=O)NC(C)(C)C1=O 48.1%, CSc1nnc(SCc2nc3sc(C(=O)O)c(C)c3c(=O)[nH]2)s1 68.9%, CCCCCCCC[n+]1cccc(C(=O)N2c3c(nc(N)[nH]c3=O)NC(C)C2C)c1 (centres undefined) 69.9%, C[N+]1(CCNC(=O)/C=N/O)CCCCC1 73.9%, CC(Oc1ccc(F)cc1)C(=O)Nc1cc(S(=O)(=O)N2CCOCC2)ccc1N1CCN(C)CC1 (centres undefined) 55.2%, COC(=O)C1=C(C)N(Cc2ccccc2)C(=NCCCOC(C)C)N[C@H]1c1ccccc1 77.1%, CC(=O)Nc1ccc(Nc2cc(C)nc(Nc3ccc(NC(C)=O)cc3)n2)cc1 48.6%, CC(C)CCOc1ccc(C(=O)C[N+]2(C)CCOCC2)cc1 95.7%, CS(=O)(=O)c1ccc2c(c1)SC1=NC(=O)/C(=C/c3ccco3)C(=N)N12 33.9%, CC(C)c1ccc(/C=C2\NC(=O)NC2=O)cc1 67.7%

inhibition, inactive:
COc1cccc(NC(C)=[N+](C)CCNS(=O)(=O)c2ccc(Cl)cc2)c1 29.4%, N#Cc1ncc(C(F)(F)F)cc1Oc1cccnc1 -4.78%, N#Cc1ccsc1NC(=O)CN1CCN(S(=O)(=O)c2cc(Cl)ccc2Cl)CC1 22.2%, S=C(Nc1cccnc1)Nc1ccccn1 -2%, CC(/C=C/c1ccccc1)=N\NC(=O)C1CC1(C)c1ccccc1 (centres undefined) -0.43%, Cc1csc(SCC(=O)Nc2sccc2C#N)n1 0.02%, CCCN1C2=C(C(=O)CCC2)C(c2ccc(O)c(Br)c2)C2=C1CCCC2=O -5.86%, Cc1cc(/C=N/NC(=O)CC2(C)OCCO2)c(C)n1-c1ccc(Cl)c(Cl)c1 0.39%, Cc1nnc(N/N=C/c2ccccn2)[nH]c1=O -1.88%, CNc1ccc([N+](=O)[O-])cc1C(=O)O 0.63%, O=C(CSc1nccc(=O)[nH]1)Nc1ccc(N2CCOCC2)c(Cl)c1 18.1%, O=C(CNC1CCCCC1)NCC1(c2ccccc2)CCCC1 29.8%, O=C(N/N=C\c1cccnc1)c1cc(-c2ccccc2)nc2c(Cl)cccc12 -3%, Cc1snc(SCc2c(F)cccc2Cl)c1C#N 30.3%, NS(=O)(=O)c1cc(C(=O)OCC(=O)NNC(=O)c2ccccc2)ccc1Cl 8.76%, CCN(CC)CCOC(=O)c1ccc(NC(=O)CNC(=O)c2ccccc2)cc1 2.53%, COc1ccc(CCNC(=O)COC(=O)/C=C/c2cccs2)cc1OC -7.13%, COc1ccc2[nH]c(=O)c(-c3noc(-c4ccc(F)cc4)n3)cc2c1 5.11%, O=C(Nc1cccc(-c2nc3ccccc3[nH]2)c1)c1ccc(C(=O)Nc2cccc(-c3nc4ccccc4[nH]3)c2)cc1 6.82%, CCN(CC)CCCNC(=O)CCn1nc(-c2ccc(Cl)cc2)ccc1=O -4.91%, CCS(=O)(=O)c1ccc(-c2cccc(NC(=O)c3ccc(Br)o3)c2)nn1 -5.47%, CC1=NN(C(=O)CCc2ccccc2O)C(O)(C(F)(F)F)C1 (centres undefined) 21.4%, COc1ccc(CNc2nnnn2C)cc1 -3.03%, COc1ccc(Cc2nnc(NC(=O)c3ccc(OC)cc3OC)s2)cc1 -9.68%, Cc1ccc(C2=C/C(=C\c3cccnc3)C(=O)O2)cc1 19.7%, CC(=O)Nc1ccc(NC(=O)C2CCCN(S(=O)(=O)c3ccc(Cl)cc3)C2)cc1 (centres undefined) -5.52%, O=C1c2oc3ccccc3c(=O)c2C(c2cccc(O)c2)N1c1ccccn1 (centres undefined) -9.88%, COc1ccc(NC(=O)CN(C)C(=O)/C=C/c2cn(Cc3ccccc3)nc2-c2cccnc2)cc1 30.7%
